Measured values reported in PubChem BioAssay (NCATS).
Records with an inconclusive call do not appear. Unmarked numbers belong to inactive results. The source made the active and inactive calls. Calls follow the shape of the dose curve; as a rule, active = well fitted inhibition curve with a large enough effect; inconclusive = small, poorly fitted or top-dose-only effect; inactive = flat fitted curve, though single readings scatter.

target: Calcium and integrin-binding protein 1 (Homo sapiens) (UniProt Q99828); experiment: Primary qHTS for Identification of Calcium Integrin Binding Protein 1 (CIB1) Competitor (AID 1508620); settings: CIB1-GST / FITC-alphaIIb peptide fluorescence polarization; series mostly up to 57.7 µM; activity change, negative = inhibition: at the top concentration;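 also: GST tagged CIB1 binding a fluorescein labelled alphaIIb integrin peptide tracer; top concentration of the series differs between compounds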
Method in brief: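 CIB1-GST (1 uM final) and compound incubated 15 min at room temperature before adding FITC-alphaIIb peptide tracer (100 nM final). Competition for binding read by fluorescence polarization (ex 480, em 540) after another 15 min at room temperature.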
% is scaled to controls: 0 for no effect and ±100 for the full control effect.

Calcium and integrin-binding protein 1 (Homo sapiens), sequence (Q99828 whole entry, looked up): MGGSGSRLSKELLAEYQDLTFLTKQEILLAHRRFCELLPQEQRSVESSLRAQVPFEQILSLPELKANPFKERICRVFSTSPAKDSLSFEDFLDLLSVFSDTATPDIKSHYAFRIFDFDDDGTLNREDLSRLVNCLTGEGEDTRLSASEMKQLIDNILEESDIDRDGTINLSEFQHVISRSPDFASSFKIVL

| Compound | activity change, negative = inhibition | Potency |
| --- | --- | --- |
| COC(=O)c1cc(CN2CCN(C(=N)N)CC2)cc(C(=O)N2CCN(C(=O)c3ccc(C(=N)N)cc3)CC2)c1 | -0.852% [at 114 µM] |  |
| CC1=CC(=O)CC(C)(C)C1(O)CCC(C)O (stereo not given) | 0.25% [at 114 µM] |  |
| CCOC(=O)Nc1nc2ccccc2[nH]1 | 0.856% [at 114 µM] |  |
| CC(C)(O)C1CC=C(C(=O)OCC2OC(Oc3c(O)cc(C(=O)O)cc3O)C(O)C(O)C2O)CC1 (stereo not given) | -11.1% |  |
| CC1C/C=C/C=C\CCCCC(O)C/C=C/C(=O)O1 (stereo not given) | -1.69% [at 114 µM] |  |
| COc1ccc2cc(OCC3(C(=O)O)CN(C(=O)c4ccc(F)cc4)C3)ccc2c1 | -1.14% [at 114 µM] |  |
| C[C@]12CCC[C@](C)(C(=O)O)C1CCC13C=C(CO)C(CCC12)C3 (stereo not given in full) | 3.6% |  |
| Cc1[nH]cnc1C1CCN(c2nc3cccc4c3n2CCC4=O)CC1 | 0.388% [at 114 µM] |  |
| C=C(C)C(C)C1OC23CC4(CO2)C(CCC2C5(C)CCC(OC6OCC(O)C(OC7OC(CO)C(O)C(OC8OCC(O)C(O)C8O)C7O)C6OC6OC(CO)C(O)C6O)C(C)(C)C5CCC24C)C3C(C)(O)C1OC(C)=O (stereo not given) | 14.5% [at 30.2 µM] |  |
| CC1CCC2(C)C(CC(O)C(O)C23CO3)C1(C)CCC1=CC(O)OC1=O (stereo not given) | 1.06% |  |
| CC1CCC2(O1)C(C)(C)CC(O[C@@H]1O[C@H](CO[C@@H]3OC[C@](O)(CO)[C@H]3O)[C@@H](O)[C@H](O)[C@H]1O)CC2(C)O (stereo not given in full) | -1.07% |  |
| CC1CCC2(C)C(CC(O)C(O)C23CO3)C1(C)CCC1=CC(=O)OC1O (stereo not given) | -8.93% |  |
| CCS(=O)(=O)N1CCC([C@@H](C)n2c(C)c(C(=O)NCc3c(OC)cc(C)[nH]c3=O)c3ccccc32)CC1 | -6.33% [at 114 µM] |  |
| Cc1ncc([N+](=O)[O-])n1CC(O)CN1CCOCC1 (stereo not given) | -4.43% [at 114 µM] |  |
| CCCn1cnc2c(NCc3ccccc3)nc(N[C@H](CC)CO)nc21 | -3.36% [at 114 µM] |  |
| CCOC(=O)[C@H](CCc1ccccc1)N[C@@H](C)C(=O)N1C2CCCCC2C[C@H]1C(=O)O (stereo not given in full) | -1.92% [at 114 µM] |  |
| C=CC1(C)CC(O)C2(CCC3C(C)(C(=O)O)CCCC3(C)C2=O)C1 (stereo not given) | -1.71% |  |
| CC1OC(O[C@H]2[C@@H](O)C[C@@]3(C)C([C@H](O)C[C@]4(C)C3CC=C3C5CC(C)(C)CC[C@]5(C(=O)OC5OC(CO)C(O)C(O)C5OC5OCC(OC6OCC(OC7OCC(O)C(O)C7O)C(O)C6O)C(OC6OCC(O)(CO)C6O)C5O)CC[C@]34C)[C@]2(C)CO)C(O)C(O)C1O (stereo not given in full) | -4.55% [at 12.4 µM] |  |
| CC1CCC2C(C)(C)C(O)CCC2(C)C12Cc1c(O)cc3c(c1O2)C(N)=NC3 (stereo not given) | 2.43% |  |
| Cc1cc(O)c(C(C)C)cc1O[C@@H]1O[C@H](CO)[C@@H](O)[C@H](O)[C@H]1O | -0.575% |  |

| Compound | activity change, negative = inhibition | Potency |
| --- | --- | --- |
| CN1CCC(c2c[nH]c3ccc(NC(=O)c4ccc(F)cc4)cc23)CC1 | 0.46% [at 114 µM] |  |
| CC1(CO)CC[C@]2(C(=O)O[C@@H]3O[C@H](CO)[C@@H](O)[C@H](O)[C@H]3O)CC[C@]3(C)C(=CCC4[C@@]5(C)C[C@H](O)[C@H](O[C@@H]6OC[C@@H](O)[C@H](O)[C@H]6O)[C@@](C)(CO)C5CC[C@]43C)C2C1 (stereo not given in full) | 5.66% [at 30.2 µM] |  |
| C=C1C2=CC(O)C(C)C1(C)CC/C(C)=C/CCC1(C)OC1C2=O (stereo not given) | 3.11% |  |
| N#Cc1ccnc(N2C(=O)CC[C@H]2C(=O)N(c2cncc(F)c2)[C@H](C(=O)NC2CC(F)(F)C2)c2ccccc2Cl)c1 |  | inactive |
| COc1c(OC2OC(CO)C(O)C(O)C2O)ccc(O)c1C(=O)OCc1ccccc1O[C@@H]1O[C@H](CO)[C@@H](O)[C@H](O)[C@H]1O (stereo not given in full) | 1% [at 30.2 µM] |  |
| CC1=CCC2C(C)(CO)CCCC2(CO)C1CO (stereo not given) | -6.49% [at 114 µM] |  |
| C[C@H]1[C@H](C)CC[C@]2(C(=O)O)CC[C@]3(C)C(=CC[C@@H]4[C@@]5(C)C[C@@H](O)[C@H](O)[C@@](C)(CO)[C@@H]5CC[C@]43C)[C@H]12 | 4.72% [at 114 µM] |  |
| CCC(C)/C=C(C)/C=C/C1=CC2=C(Cl)C(=O)C(C)(OC(C)=O)C(=O)C2=CN1C1CCCCN(C(CCC(N)=O)C(=O)O)C1=O (stereo not given) | -16.8% [at 30.2 µM] |  |
| CC(O)(CC(=O)O)CC(=O)O[C@@H]1[C@@H](O)[C@H](OCCc2ccccc2)O[C@H](CO)[C@H]1O (stereo not given in full) | 4.23% |  |
| CC1OC(OC2C(C)OC(OC3C(OC(=O)/C=C/c4ccc(O)cc4)C(CO)OC(OC4(COC(=O)/C=C/c5ccc(O)cc5)OC(CO)C(O)C4O)C3OC3OCC(O)(CO)C3O)C(O)C2O)C(O)C(O)C1O (stereo not given) | 0.727% [at 30.2 µM] |  |
| CC(CCC1(O)OC2CC3C4CCC5CC(O[C@@H]6O[C@H](CO)[C@@H](O)[C@H](O)[C@H]6O[C@@H]6OC[C@@H](O)[C@H](O)[C@H]6O)C(O)CC5(C)C4CCC3(C)C2C1C)CO[C@@H]1O[C@H](CO)[C@@H](O)[C@H](O)[C@H]1O (stereo not given in full) | -0.357% [at 30.2 µM] |  |
| C[C@H]1[C@H](C)CC[C@]2(C(=O)O)CC[C@]3(C(=O)O)C(=CCC4[C@@]5(C)CC[C@H](O[C@@H]6O[C@H](C)[C@@H](O)[C@H](O)[C@H]6O)C(C)(C)C5CC[C@]43C)[C@H]12 (stereo not given in full) | 2.39% [at 30.2 µM] |  |
| CNC(=O)COC(=O)NCCC1CCN(c2cccc(C)n2)CC1 | -0.68% [at 114 µM] |  |
| C[C@@H]1O[C@@H](O[C@H]2[C@H](OC(=O)[C@]34CCC(C)(C)C[C@H]3C3=CCC5[C@@]6(C)CC[C@H](O[C@@H]7O[C@H](CO[C@@H]8OC[C@H](O)[C@H](O)[C@H]8O)[C@@H](O)[C@H](O)[C@H]7O)C(C)(C)C6CC[C@@]5(C)[C@]3(C)C[C@H]4O)OC[C@@H](O)[C@@H]2O)[C@H](O)[C@H](O)[C@H]1O[C@@H]1OC[C@H](O)[C@H](O[C@@H]2OC[C@@H](O)[C@H](O)[C@H]2O)[C@H]1O (stereo not given in full) | 0.282% [at 12.4 µM] |  |
| C=CCc1ccc(O[C@@H]2O[C@H](CO)[C@@H](O)[C@H](O)[C@H]2O)c(OC)c1 | 0.572% |  |
| O=C(O)C[C@H](O)C[C@H](O)/C=C/c1c(C2CC2)nc2ccccc2c1-c1ccc(F)cc1 | -7.65% [at 114 µM] |  |
| CC(=O)NC(C(=O)OC1CCC(C)(C)C2CC=C3C(=O)OCC3(O)C12C)C(C)C (stereo not given) | 2.2% |  |
| O=C(CCCCc1ccc2ccccc2c1)C(F)(F)F | -2.3% [at 228 µM] |  |
| CCCCCCc1cccc(NC(=O)[C@H](N)CCP(=O)(O)O)c1 | 3.77% [at 30.2 µM] |  |
| CC[C@H]1OC(=O)[C@H](C)[C@@H](OC2C[C@@](C)(OC)[C@@H](O)[C@H](C)O2)[C@H](C)[C@@H](OC2O[C@H](C)C[C@H](NC)[C@H]2O)[C@](C)(O)C[C@@H](C)CN(C)[C@H](C)[C@@H](O)[C@]1(C)O (stereo not given in full) | 1.68% [at 114 µM] |  |
